# PubChem BioAssay (EPA / NIEHS)
# Inconclusive results are not listed. The source made the active and inactive calls. The calls were made as follows, unless noted: active = hit-call score of the fitted dose curve at least 0.9, where 1 is the maximum; inactive = score below 0.9.
# What was measured:
# [1] = biological target: Peroxisome proliferator-activated receptor gamma (Homo sapiens) (UniProt P37231); assay: OT_PPARg_PPARgSRC1_0480: Odyssey Thera (OT) 8-hour Protein-Complementation Assay for Peroxisome Proliferator-activated Receptor Gamma / SRC-1 Co-activator (AID 2283387; active = hit-call score of the fitted dose curve at least 0.9, where 1 is the maximum;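 also: nuclear to cytoplasmic split Venus YFP fluorescence ratio reporting PPARg SRC-1 interaction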)
# Chain of Peroxisome proliferator-activated receptor gamma (Homo sapiens) (P37231 whole entry, looked up, the tested form may be a part): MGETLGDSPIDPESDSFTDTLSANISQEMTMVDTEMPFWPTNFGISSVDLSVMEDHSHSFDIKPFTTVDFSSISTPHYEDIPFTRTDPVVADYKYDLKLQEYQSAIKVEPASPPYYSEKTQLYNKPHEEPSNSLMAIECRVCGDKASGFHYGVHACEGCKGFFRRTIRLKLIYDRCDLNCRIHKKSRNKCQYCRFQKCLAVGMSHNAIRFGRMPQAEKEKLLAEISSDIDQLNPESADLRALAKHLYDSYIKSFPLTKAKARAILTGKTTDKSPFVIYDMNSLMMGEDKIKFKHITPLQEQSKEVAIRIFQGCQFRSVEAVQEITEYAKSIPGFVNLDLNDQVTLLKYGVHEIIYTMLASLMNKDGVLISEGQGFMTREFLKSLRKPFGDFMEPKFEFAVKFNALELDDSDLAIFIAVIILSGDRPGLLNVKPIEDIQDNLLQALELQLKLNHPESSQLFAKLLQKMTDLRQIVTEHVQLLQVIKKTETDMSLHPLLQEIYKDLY
# Procedure, shortened: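 Split-YFP (IFP1/IFP2) PPARg/SRC-1 reporter, HEK293T, 37 °C, 5% CO2; 8 h compound; formaldehyde fix + Draq5; high-content imaging, N/C ratio, ≥350 cells/image, positive direction vs DMSO.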
# [2] = biological target: Peroxisome proliferator-activated receptor gamma (Homo sapiens) (UniProt P37231); assay: OT_PPARg_PPARgSRC1_1440: Odyssey Thera (OT) 24-hour Protein-Complementation Assay for Peroxisome Proliferator-activated Receptor Gamma/ SRC-1 Co-activator (AID 2283388; active = hit-call score of the fitted dose curve at least 0.9, where 1 is the maximum;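 also: nuclear to cytoplasmic ratio of reconstituted Venus YFP fluorescence in fixed imaged cells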)
# Procedure, shortened: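 Readout: nuclear-to-cytoplasmic 488 nm fluorescence ratio, ≥350 cells per image, 8 images per well, after 24 h compound exposure of HEK293T expressing PPARg/SRC-1 split-YFP fusions. Activity fitted in positive direction against DMSO.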
# [3] = CEETOX_H295R_CORTIC: CeeTox H295R High-throughput Steroidogenesis Assay for Corticosterone (CORTIC) (AID 2283437); details: actives raise or lower the signal;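 also: corticosterone secreted into medium quantified by mass spectrometry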;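 as to AC50: human H295R adrenal cells prestimulated with forskolin before chemical exposure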
# Procedure, shortened: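 H295R adrenal cells prestimulated 48 hours with 10 uM forskolin, then exposed 48 hours to chemical in 0.1% DMSO. Corticosterone in medium measured by HPLC-MS/MS after MTBE extraction; MTT viability in the same wells; bidirectional fit versus DMSO.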
# [4] = CEETOX_H295R_CORTISOL: CeeTox H295R High-throughput Steroidogenesis Assay for Cortisol (AID 2283438); details: actives raise or lower the signal;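 also: cortisol secreted into medium quantified by LC-MS/MS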
# Procedure, shortened: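 Human adrenocortical H295R cells (passage ≤10) received test chemicals for 48 h after forskolin priming. Secreted cortisol was measured by LC-MS/MS.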
# [5] = CEETOX_H295R_ESTRADIOL: CeeTox H295R High-throughput Steroidogenesis Assay for Estradiol (AID 2283440); details: actives raise or lower the signal;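 also: estradiol secreted into medium quantified by LC-MS/MS after dansyl derivatisation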
# Procedure, shortened: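 H295R, 48 h forskolin (10 uM) prestim → 48 h compound, 0.1% DMSO final. Estradiol in medium: MTBE extraction, dansyl chloride derivatization, LC-MS/MS. Fit bidirectional vs DMSO baseline; MTT viability in same wells.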
# [6] = CEETOX_H295R_ESTRONE: CeeTox H295R High-throughput Steroidogenesis Assay for Estrone (AID 2283441); details: actives raise or lower the signal;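 also: estrone secreted into medium measured by LC-MS/MS after dansyl derivatization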;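 as to AC50: human adrenal H295R cells prestimulated with forskolin for two days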
# Procedure, shortened: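 H295R cells; 48 h forskolin (10 uM) prestimulation; 48 h compound exposure, 0.1% DMSO final. Medium estrone: MTBE extraction, dansyl derivatization, HPLC-MS/MS. Bidirectional fit vs DMSO.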
# [7] = CEETOX_H295R_PROG: CeeTox H295R High-throughput Steroidogenesis Assay for Progesterone (PROG) (AID 2283442); details: actives raise or lower the signal;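 as to AC50: human H295R adrenal cells primed with 10 µM forskolin before dosing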
# Procedure, shortened: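 Progesterone read-out: HPLC-MS/MS on MTBE extracts of conditioned medium after 48 h chemical exposure of forskolin-primed (10 uM, 48 h) H295R cells. Gain or loss of signal was fitted relative to DMSO baseline.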
# [8] = read-out: Tumor necrosis factor receptor superfamily member 6 (Homo sapiens) (UniProt P25445); assay: LTEA_HepaRG_FAS: Life Technologies and Expression Analysis (LTEA) Assay for Fas cell surface death receptor (FAS) using HepaRG (AID 2283447); details: mRNA level, 48 h; actives raise or lower the signal
# Procedure, shortened: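 Differentiated HepaRG cells in serum-free induction medium were exposed 48 h to 8 half-log concentrations up to 100 uM in 0.5% DMSO, in duplicate. FAS mRNA was measured by qRT-PCR normalised to ACTB, GAPDH and POLR2A; bidirectional fit versus DMSO.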
# [9] = read-out: Cyclin D2 (CCND2), CCND2 (gene 894); assay: LTEA_HepaRG_CCND2: Life Technologies and Expression Analysis (LTEA) Assay for Cyclin D2 (CCND2) using HepaRG (AID 2283449); details: mRNA level, 48 h; actives raise or lower the signal;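 also: CCND2 transcript measured by TaqMan qRT-PCR and normalised to three housekeeping genes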
# Procedure, shortened: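 Chemicals in 0.5% DMSO, eight half-log concentrations from 100 uM top, were applied in duplicate for 48 h to human HepaRG cells in serum-free induction medium. CCND2 mRNA by TaqMan qRT-PCR, normalised to ACTB/GAPDH/POLR2A; bidirectional fit versus DMSO.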
structure (smiles),measurement,setting,value
CCOCn1c(-c2ccc(Cl)cc2)c(C#N)c(Br)c1C(F)(F)F,outcome,[1],inactive
same,outcome,[2],inactive
same,outcome,[3],inactive
same,AC50,[4],7.15 µM (active)
same,AC50,[5],4.19 µM (active)
same,AC50,[6],5.33 µM (active)
same,AC50,[7],2.1 µM (active)
C=CCN=C=S,outcome,[1],inactive
same,outcome,[2],inactive
O=c1nc(O)n(Cl)c(=O)n1Cl,outcome,[1],inactive
same,outcome,[2],inactive
O=C(NC(=O)c1c(F)cccc1F)Nc1cc(Cl)c(OC(F)(F)C(F)C(F)(F)F)cc1Cl (stereo unspecified),outcome,[1],inactive
same,outcome,[2],inactive
CCCSP(=S)(OCC)Oc1ccc(SC)cc1 (stereo unspecified),outcome,[1],inactive
same,outcome,[2],inactive
same,outcome,[5],inactive
same,outcome,[6],inactive
same,AC50,[7],6.35 µM (active)
O=[N+]([O-])c1ccc(Nc2ccccc2)cc1,outcome,[3],inactive
same,outcome,[4],inactive
same,outcome,[5],inactive
same,outcome,[6],inactive
same,outcome,[7],inactive
O=C(N[C@H]1CN2CCC1CC2)c1ccc2c(c1)OCCO2,outcome,[1],inactive
same,outcome,[2],inactive
same,outcome,[8],inactive
same,outcome,[9],inactive
O=C(O)C1(c2ccc3c(c2)OC[C@H](Cc2ccc(-c4ccccc4)cc2)[C@H]3O)CCCC1,outcome,[1],inactive
same,outcome,[2],inactive
same,outcome,[8],inactive
same,outcome,[9],inactive
Oc1cc(Cl)c(Cl)cc1Cl,outcome,[1],inactive
same,outcome,[2],inactive
same,outcome,[8],inactive
same,outcome,[9],inactive
CCOP(=S)(OCC)O/N=C(\C#N)c1ccccc1,outcome,[1],inactive
same,outcome,[2],inactive
same,AC50,[3],13.8 µM (active)
same,AC50,[4],87.8 µM (active)
same,AC50,[7],50 µM (active)
Clc1cccc(Cl)c1,outcome,[1],inactive
same,outcome,[2],inactive
same,outcome,[8],inactive
same,outcome,[9],inactive
Oc1c(Cl)cc(Cl)cc1Cl,AC50,[7],50 µM (active)
same,outcome,[8],inactive
same,outcome,[9],inactive
COC(=O)Nc1cccc(OC(=O)Nc2cccc(C)c2)c1,outcome,[1],inactive
same,outcome,[2],inactive
same,outcome,[3],inactive
same,outcome,[4],inactive
same,outcome,[7],inactive
Clc1cccc(Cl)c1Cl,outcome,[1],inactive
same,outcome,[2],inactive
same,outcome,[8],inactive
same,outcome,[9],inactive
CCCCCCCCCCCCN(C)C,outcome,[1],inactive
same,outcome,[2],inactive
same,outcome,[3],inactive
same,outcome,[4],inactive
same,outcome,[5],inactive
same,outcome,[6],inactive
same,outcome,[7],inactive
CCOP(=O)(OCC)OC(=CCl)c1ccc(Cl)cc1Cl,AC50,[3],5.28 µM (active)
same,AC50,[4],5.66 µM (active)
same,AC50,[7],5.17 µM (active)
Oc1cccc(-c2ccccc2)c1,outcome,[3],inactive
same,outcome,[4],inactive
same,outcome,[5],inactive
same,outcome,[6],inactive
same,AC50,[7],10 µM (active)
